Only some compounds are listed: those with a hit (about 10% of all), similar ones and a draw of the others.
ELG1 DNA repair – blocks ELG1-dependent DNA repair in HEK293T cells | 2.3% of 330,000 active | Potency, µM (titrated, usually from 46.1 µM), without a hit: top-dose activity change, negative = inhibition, usual class: inhibitors | HEK293T ELG1-luciferase reporter, luminescence, 16 h; DNA damage induced by 5-fluorouridine; further: on the % scale 0 is the no-effect control and ±100 the full control effect; nearly all actives have a fitted effect of over 55% in size
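Overnight (16 hr) co-exposure of 2,000 cells/well to 5-fluorouridine and compound at 37 °C preceded detection. Luciferase was quantified via ONE-Glo luminescence; loss of signal denotes inhibition.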
Gal4-VP16 FLuc – counter-screen for ROR gamma inhibitors: Gal4-VP16 reporter. Drosophila S2 Gal4-VP16 UAS-luciferase, luminescence, 20 h. Potency, µM (top dose mostly 53.6 µM), inactives show at the highest dose activity, negative = inhibition, actives largely listed as inhibitors. 3.5% of 310,000 active. AID 2546;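 further: Gal4-VP16 expression switched on by copper sulfate through the metallothionein promoter; on the % scale 0 is the no-effect control and ±100 the full control effect; nearly all actives have a fitted effect of over 50% in size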
MCF10A rereplic – induces DNA re-replication in MCF 10a normal breast cells | MCF 10A DNA re-replication, Hoechst nuclear intensity, 48 h | Potency, µM (titrated, usually from 46.1 µM), for the others: at the top dose activity, positive = re-replication, most hits filed as activators | 2.9% of 350,000 active | AID 624296; further: % of control where 0% means no effect; nearly all actives have a fitted effect of over 50% in size
RORgamma inh – ROR gamma (mouse) transcription inhibition; Drosophila S2 Gal4-RORgamma UAS-luciferase reporter, 20 h; P51450; Potency, µM (top dose mostly 53.6 µM), for the others: at the highest dose activity change, negative = inhibition, hits mostly inhibitors; 5.4% of 310,000 active; AID 2551; further: on the % scale 0 is the no-effect control and ±100 the full control effect; nearly all actives have a fitted effect of over 60% in size
Target sequence (P51450 whole entry, looked up, the tested form may be a part): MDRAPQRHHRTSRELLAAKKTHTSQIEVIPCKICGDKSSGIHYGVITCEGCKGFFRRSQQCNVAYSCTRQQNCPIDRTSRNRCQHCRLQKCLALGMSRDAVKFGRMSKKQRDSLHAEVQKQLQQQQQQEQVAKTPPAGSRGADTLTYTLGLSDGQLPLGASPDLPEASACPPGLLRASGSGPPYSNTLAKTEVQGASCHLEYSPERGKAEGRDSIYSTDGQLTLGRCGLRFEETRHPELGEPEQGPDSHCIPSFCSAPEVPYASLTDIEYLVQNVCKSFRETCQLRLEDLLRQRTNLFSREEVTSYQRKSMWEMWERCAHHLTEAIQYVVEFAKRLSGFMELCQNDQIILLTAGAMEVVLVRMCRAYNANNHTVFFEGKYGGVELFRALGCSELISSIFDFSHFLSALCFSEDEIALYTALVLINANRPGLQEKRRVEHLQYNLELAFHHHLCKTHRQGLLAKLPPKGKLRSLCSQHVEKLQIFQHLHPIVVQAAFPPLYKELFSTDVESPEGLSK
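Schneider cells (Drosophila), stable Gal4 DBD–ROR gamma + UAS-luc; 1 hr cmpd preincubation; Cu2+ induction 700 uM final; 20 hr ambient; luminescence.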
SW480 rereplic – induces DNA re-replication in SW480 colon adenocarcinoma cells; Potency, µM (doses to about 46.1 µM), for the others: at the top dose re-replication activation, most hits filed as activators; SW480 DNA re-replication, Hoechst DNA content imaging, 48 h; 1.8% of 340,000 active; AID 624297; further: % of control where 0% means no effect; nearly all actives have a fitted effect of over 55% in size
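Per well, 250 cells were exposed to pinned compound for 48 hr. Nuclear DNA was visualised with Hoechst (40 min, 37 C) and total object intensity recorded by fluorescence scanning.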
* = called active by the depositor; ? = inconclusive; . = no result given; [ ] = remark or other dose. The call rests on the fitted dose curve; in most records, active means well fitted curve in the direction sought with a large enough effect; inconclusive means small, poorly fitted or top-dose-only effect, or another doubt; inactive means no such curve, though single readings can be large; an effect the other way counts as inactive or inconclusive. Potency means the concentration at half of the fitted maximal effect.

SMILES	ELG1 DNA repair	Gal4-VP16 FLuc	MCF10A rereplic	RORgamma inh	SW480 rereplic
CCC1Sc2ccc(S(=O)(=O)Nc3ccc(OC)cc3)cc2NC1=O (stereo not given)	-12.5%	-20.6%	26.1%	6.2%	-3.4%
CCc1[nH]c(=O)[nH]c1C(C)S(=O)(=O)c1ccc(C)cc1 (stereo not given)	8.0%	?	5.2%	14.1µM*	-30.7%
CCNC(=S)N/N=C(\C)c1cccc([N+](=O)[O-])c1	9.8%	4.47µM*	-3.3%	3.98µM*	8.6%
COCCNC(=S)NN=C1CCC(c2ccccc2)CC1 (stereo not given)	-10.4%	1.5%	11.0%	-0.6%	?
O=C(NCCN1CCCC1)C(c1ccccc1)c1ccccc1	-10.9%	3.9%	23.1µM*	-13.4%	?
C[C@H](NC(N)=O)C(=O)OCC(=O)Nc1ccc(OC(F)F)cc1	?	-0.5%	-12.7%	-2.8%	-19.8%
COc1ccc(-c2cc(C(=O)OCC(=O)N3CCCCC3)c3ccccc3n2)cc1OC	9.2µM*	.	?	.	4.1%
Cc1ccc(-c2csc3ncn(CC(=O)OC(C)C)c(=O)c23)cc1	?	2.2%	-0.2%	-0.5%	1.4%
COc1cccc(CNCc2ccccc2OC)c1	17.6%	-6.7%	0.1%	-11.9%	-1.0%
Cc1nc2cc(NS(=O)(=O)c3c(C)c(C)cc(C)c3C)ccc2s1	?	11.2µM*	21.1%	?	-1.2%[9.22 µM]
CN1/C(=C\C(=O)CSc2nnc(NCc3ccccc3)s2)C(C)(C)c2ccccc21	18.4µM*	?	18.4µM*	?	9.7%
COc1ccccc1N1C(=S)N=C(Nc2c(C)cccc2C)C12CCCC2	-4.3%	?	0.6%	7.94µM*	4.5%
Cc1cc(Nc2cccc(Cl)c2)nc(NCc2ccccc2)n1	-10.7%	15.8µM*	?	?	?
O=C1CCCN2N=C(SCC(=O)Nc3ccc([N+](=O)[O-])cc3)SC2=N1	-0.9%	1.6%	5.17µM*	-11.6%	2.91µM*
CCc1cccc(C)c1NC(=S)N(CCOC)C(C)c1ccco1 (stereo not given)	-5.4%	-0.3%	-11.9%	10µM*	-15.2%
Cc1ccc(-c2cc(-c3ccccc3)c(C#N)c(Br)n2)cc1	8.6%	-1.8%	?	-11.9%	.
OC1(c2cccc(C(F)(F)F)c2)CCN(c2ncnc3c2[nH]c2ccccc23)CC1	4.5%	6.0%	?	-8.4%	?
COc1cc(NC(=O)Cc2ccccc2)ccc1NC(=O)c1ccco1	20.0%	5.5%	10.9%	39.8%	-1.3%
O=C(CCCN1C(=O)c2cccc3cccc(c23)C1=O)NCc1cccs1	8.9%	5.1%	-2.1%	6.0%	-1.2%
Cc1cccc(NC(=O)CN(C2=NC3CS(=O)(=O)CC3S2)c2ccccc2F)c1 (stereo not given)	-2.2%	-8.3%	0.6%	15.0%	-1.6%
COc1cc2[nH]c3c(Cl)ncnc3c2cc1OC	-14.8%	-20.0%	13.5%	-3.4%	-0.2%
NC(=O)c1ccccc1OCC(=O)Nc1cccnc1Cl	?	.	2.3%	.	0.3%
CCCCCn1c(N2CCN(Cc3ccccc3)CC2)nc2c1c(=O)[nH]c(=O)n2C	16.4µM*	6.2%	3.9%	?	-0.1%
COc1ccc(C2CC(c3c(-c4ccccc4)c4cc(Cl)ccc4[nH]c3=O)=NN2S(C)(=O)=O)cc1 (stereo not given)	?	-13.8%	?	-21.5%	5.8%
Cc1nn(-c2ccccc2)c(Cl)c1/C=N/NC(=O)c1cccc(S(=O)(=O)N2CCCC2)c1	13µM*	-2.5%	1.3%	22.5%	-1.3%
SMILES	ELG1 DNA repair	Gal4-VP16 FLuc	MCF10A rereplic	RORgamma inh	SW480 rereplic
O=C(CNc1ccc(F)cc1)N/N=C/c1c(O)ccc2ccccc12	-27.7%	2.82µM*	10.4%	1.26µM*	?
Cc1ccnc(N=Cc2nc(-c3ccccc3Br)oc2O)c1	?	-6.9%	-0.7%	16.5%	-192.1%
Cc1cn(C2CCCO2)c(=O)nc1N (stereo not given)	.	.	-3.9%	.	-1.8%
CCC(C)NCCC(=O)Nc1ccc(Cl)c(S(=O)(=O)Nc2ccc(Cl)cc2)c1 (stereo not given)	-1.7%	-6.3%	13µM*	?	26.0%
COc1ccc(CC(=O)Nc2nc(-c3ccncc3)cs2)cc1	18.3µM*	4.7%	0.9%	?	-26.9%
Cc1cc(OC2CCCCC2)nc(NCc2ccccc2)n1	-13.9%	2.1%	-13.8%	-38.7%	-12.5%
Cc1ccccc1CSCCNC(=S)Nc1ccccc1	-29.7%	7.08µM*	-3.0%	2.24µM*	-4.5%
